High-throughput results as filed in PubChem.
EPAC1 ag: qHTS for Agonist of cAMP-regulated guanine nucleotide exchange factor 3 (EPAC1): primary screen; Rap guanine nucleotide exchange factor 3 (Homo sapiens), O95398; EPAC1 agonist qHTS, biochemical assay; response scale: 100% = response to 6.5 mM cAMP; Potency, µM (doses to about 154 µM), for the others: at the top dose activation, most hits filed as activators; 0.073% of 360,000 active; AID 720707, 2013; also: potency is read from the fitted curve at half-maximal effect; nearly all actives have a fitted effect of over 60% in size
Target sequence (O95398 whole entry, looked up): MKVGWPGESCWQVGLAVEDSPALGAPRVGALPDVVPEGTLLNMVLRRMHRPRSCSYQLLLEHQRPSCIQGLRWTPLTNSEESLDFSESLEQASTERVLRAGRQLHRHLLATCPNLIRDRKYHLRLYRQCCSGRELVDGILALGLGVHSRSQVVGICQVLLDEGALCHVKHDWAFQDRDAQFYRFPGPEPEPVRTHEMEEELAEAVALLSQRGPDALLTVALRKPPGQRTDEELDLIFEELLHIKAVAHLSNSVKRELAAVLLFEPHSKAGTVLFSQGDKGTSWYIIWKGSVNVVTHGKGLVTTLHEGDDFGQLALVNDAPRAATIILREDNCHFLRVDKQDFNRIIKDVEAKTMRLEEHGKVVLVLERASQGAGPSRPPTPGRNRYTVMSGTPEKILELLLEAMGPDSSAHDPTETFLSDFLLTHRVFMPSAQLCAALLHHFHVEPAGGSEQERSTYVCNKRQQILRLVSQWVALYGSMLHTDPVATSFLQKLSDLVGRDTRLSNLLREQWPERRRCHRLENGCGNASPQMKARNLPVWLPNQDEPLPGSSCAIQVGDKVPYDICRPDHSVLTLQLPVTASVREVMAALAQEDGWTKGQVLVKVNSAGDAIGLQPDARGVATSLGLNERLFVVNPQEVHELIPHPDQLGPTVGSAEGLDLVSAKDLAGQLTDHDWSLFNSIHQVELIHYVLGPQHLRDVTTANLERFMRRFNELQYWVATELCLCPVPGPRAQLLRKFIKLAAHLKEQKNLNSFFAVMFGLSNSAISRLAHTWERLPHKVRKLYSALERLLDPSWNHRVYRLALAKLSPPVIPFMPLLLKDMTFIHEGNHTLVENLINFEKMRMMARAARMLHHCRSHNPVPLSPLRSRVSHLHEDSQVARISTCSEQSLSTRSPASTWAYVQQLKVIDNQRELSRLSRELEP
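Nucleotide exchange by EPAC1 (100 nM) on Rap1B–BODIPY-GDP (250 nM) in the presence of 50 uM GDP is tracked fluorescently at 480/540 nm over 30 min. Signals are normalized to a 6.5 mM cAMP control.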
EPAC1 antagonist: qHTS for Antagonist of cAMP-regulated guanine nucleotide exchange factor 3 (EPAC1): primary screen. EPAC1 GEF assay, Rap1b-BODIPY-GDP exchange fluorescence. Potency, µM (doses to about 115 µM), inactives show at the highest dose activity change, negative = inhibition, most hits filed as inhibitors. 0.14% of 360,000 active;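 also: potency is read from the fitted curve at half-maximal effect; plate controls were vehicle for no effect and positive control for full effect; nearly all actives have a fitted effect of over 50% in size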
EPAC2 antagonist: qHTS for Antagonist of cAMP-regulated guanine nucleotide exchange factor 2 (EPAC2): primary screen. AID 720708, 2013. Potency, µM (titrated, usually from 114 µM), for inactives: top-dose activity, negative = inhibition, actives largely listed as inhibitors. Rap guanine nucleotide exchange factor 4 (Homo sapiens), Q8WZA2. 0.18% of 360,000 active. EPAC2 GEF exchange of Rap1B-BODIPY-GDP, fluorescence; also: potency is read from the fitted curve at half-maximal effect; % is scaled to controls: 0 for no effect and ±100 for the full control effect; nearly all actives have a fitted effect of over 45% in size
TSHR antagonist: Antagonists of the Thyroid Stimulating Hormone Receptor: HTS campaign; activity change, negative = inhibition, % at 11.5 µM; 0.2% of 330,000 active; AID 504810, 2011; TSHR-expressing cells, TSH-stimulated cAMP HTRF, 2 h; hits give low values;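 active = activity change below a set negative limit, meaning inhibition stronger than a set level, cut at about -70% in these data; inconclusive = activity change between two set negative limits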; also: % is scaled to controls: 0 for no effect and ±100 for the full control effect
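Read-out is FRET at 665 nm (cryptate excitation 337 nm) from a cryptate-tagged anti-cAMP antibody, competed by cell cAMP against cAMP-d2. Compounds are tested on freshly harvested TSHR cells challenged with 4nM TSH (EC80) for 2 hours at 37 deg C.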
PTHR1 ag: qHTS for PTHR1 Agonists: Primary Screen; 0.075% of 410,000 active; AID 743266, 2014; Parathyroid hormone/parathyroid hormone-related peptide receptor (Homo sapiens), Q03431; HEK293 GP2 PTHR1 cells, GloSensor cAMP luminescence, 1 h; Potency, µM (top dose mostly 115 µM), for inactives: at the top dose activation, usual class: activators; also: potency is read from the fitted curve at half-maximal effect; nearly all actives have a fitted effect of over 55% in size
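HEK-293-derived GP2 cells expressing PTHR1 and a GloSensor cAMP reporter, 3,000/well, plated overnight, given luciferin plus IBMX (each 0.5 mM as added) for 1 h at 37 °C, then compound for 1 h at 37 °C. Luminescence was read after 15 min at room temperature.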
EPAC2 agonist: qHTS for Agonist of cAMP-regulated guanine nucleotide exchange factor 4 (EPAC2): primary screen; Rap guanine nucleotide exchange factor 4 (Homo sapiens), Q8WZA2; EPAC2 activation, biochemical qHTS; response scale: 100% = 6.5 mM cAMP response; Potency, µM (top dose mostly 154 µM), for inactives: top-dose activation, actives largely listed as activators; 0.079% of 360,000 active; AID 720711, 2013; also: potency is read from the fitted curve at half-maximal effect; nearly all actives have a fitted effect of over 50% in size
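qHTS, titration series. 100 nM EPAC2 / 250 nM Rap1B-BODIPY-GDP / 50 uM GDP; RT; ex 480/em 540 nm, 5-min reads to 30 min. Norm. to 6.5 mM cAMP = activation.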
Numbers without * were called inactive; i = inactive; ? = inconclusive; . = no result shown; [ ] = remark or other dose. A selection: hits, their analogues and other compounds. The true share with any hit is near 0.5%. Unless noted, calls follow the shape of the dose curve; as a rule, active = well fitted curve in the direction sought with a large enough effect; inconclusive = small, poorly fitted or top-dose-only effect, or another doubt; inactive = no such curve, though single readings can be large; an effect the other way counts as inactive or inconclusive.

SMILES | EPAC1 ag | EPAC1 antagonist | EPAC2 antagonist | TSHR antagonist | PTHR1 ag | EPAC2 agonist
OC[C@H]1O[C@@H](c2nc(-c3ccc(CN4CCOCC4)cc3)no2)[C@H](O)[C@@H](O)[C@H]1O | -6% | 26% | 5% | . | -17% | 3%
Cc1c(Cl)cccc1NC(=O)CSc1nc(=O)[nH]c2c1CCC2 | . | . | . | . | -6% | .
CCOC(=O)Cc1csc(NC(=O)/C=C/c2ccc(Cl)cc2)n1 | 9% | 8% | 2% | -15 | i | -1%
COC(=O)c1c(C)c2c(C)cc3ccccn3c-2c1C(=O)OC | -6% | 2% | 11µM* | -9 | -10%[57.5 µM] | -9%
O=C(CN1CCCCC1)Nc1cc(Cl)ccc1Oc1ccccc1 | 1% | -5% | 28µM* | -8 | -24% | 2%
CCCCn1c(N)c(N(CC(C)C)C(=O)C2CCN(S(=O)(=O)c3ccccc3)CC2)c(=O)[nH]c1=O | -2% | -1% | 26% | 3 | i | 1%
Cn1c(=O)c([N+](=O)[O-])c(Cl)c2ccccc21 | 3% | -19% | 2% | -83* | -29% | 17%
COc1ccc(CCNC(=O)CSc2nc(N)c(C#N)c(-c3cccs3)c2C#N)cc1OC | -1% | 32µM* | 2% | -17 | i | -3%
O=C(O)CCCCN1C(=O)/C(=C\c2ccc(OCc3ccccc3)c(OCc3ccccc3)c2)SC1=S | 22% | -17% | ? | 0 | -18% | -6%
CCC(Sc1ncnc2c1nnn2-c1ccc(F)cc1)C(=O)OC (stereo not drawn) | -5% | 10% | 2% | -20 | -29%[57.5 µM] | -2%
C=CCN1C(=O)c2cccc3c(N4CCCCC4)ccc(c23)C1=O | 14% | 32% | 67% | -12 | -11% | 100µM*
CCOC(=O)c1c(NC(=O)COC(=O)CCNS(=O)(=O)c2ccccc2)sc(C(=O)NC)c1C | -7% | 10% | 11% | . | -38% | 3%
O=C(N/N=C/c1ccccc1Cl)c1[nH]c2ccc(Br)cc2c1-c1ccccc1 | 112µM* | 254% | -34% | 5 | -33% | -138%
Cn1c(CNC(=O)C(Cc2ccccc2)NC(=O)c2ccccc2)cc(=O)n(C)c1=O (stereo not drawn) | -11% | -7% | 26% | -144* | i | -1%
Cc1nnc(N/N=C/c2cc([N+](=O)[O-])c(N3CCC(C)CC3)cc2N2CCC(C)CC2)n1N | 11% | ? | ? | 32 | 28µM* | -2%
NS(=O)(=O)c1ccc2c(c1)C1C=CCC1C(C1CC=CCC1)N2 (stereo not drawn) | 0% | 71µM* | 12% | -5 | i | 5%
CCC(=O)Nc1ccccc1-c1nc2ccccc2n(CC(=O)c2ccc(C)c(C)c2)c1=O | . | . | . | . | i | .
CCCN1C(=O)c2ccccc2NC1c1ccc(OC)cc1O (stereo not drawn) | -6% | 6% | -1% | 13 | i | 6%
N#Cc1ccc(-c2csc(N3CCC(C(N)=O)CC3)n2)cc1 | . | . | . | 12 | . | .
N#C/C(=C\c1ccc(N2CCOCC2)o1)c1nc2ccccc2[nH]1 | 63µM* | -17% | 6% | 16 | -17% | 50µM*
COc1ccccc1NS(=O)(=O)c1ccc2ccccc2c1 | 16% | -4% | 13µM* | -7 | -16% | 23%
COc1ccc(NC(=O)c2cc(C)no2)cc1 | 1% | 13% | -2% | 20 | i | -2%
CCCC(=O)OCCNc1cc(SCc2ccco2)c2nonc2c1[N+](=O)[O-] | 1% | 40µM* | -7% | -21 | -9% | -10%
CCN1C(=O)/C(=C/C=C2/Sc3ccccc3N2CCO)SC1=S | 1% | -25% | -25% | -1 | i | 14%
O=S(=O)(NCC(c1ccco1)N1CCc2ccccc21)c1ccccc1 (stereo not drawn) | 100µM* | -2% | 6% | -5 | -30% | 15%
SMILES | EPAC1 ag | EPAC1 antagonist | EPAC2 antagonist | TSHR antagonist | PTHR1 ag | EPAC2 agonist
O=S(=O)(c1ccc(NC(=S)N/N=C/c2ccc(O)c(O)c2)cc1)N1CCOCC1 | 11% | ? | -10% | -7 | -11% | 13%
COc1ccc(C(=O)Nc2cccc(/C=C(\CCC(=O)O)c3nc4ccccc4s3)c2)cc1 | -4% | 56µM* | 32% | -9 | -9% | -2%
CCOc1ccc(NC(=O)Cn2c(=O)n(Cc3ccco3)c(=O)c3ccc(C(=O)NC4CCCC4)cc32)cc1 | . | . | . | . | i | .
Cn1ncc(S(=O)(=O)Cc2ccccc2)c(Br)c1=O | . | . | . | -12 | . | .
Cc1ccc(Oc2nc3c(c(=O)n(Cc4ccccc4Cl)c(=O)n3C)n2C)cc1C | . | . | . | . | i | .
Cn1nnnc1SCC(=O)N1c2ccccc2Sc2ccccc21 | 0% | 0% | -4% | -24 | -3% | -5%
CN1/C(=C/C=C(C#N)C#N)C(C)(C)c2ccccc21 | 9% | -1% | 228% | 10 | i | 112µM*
Oc1ccccc1N1CCN(c2ccc3ccccc3n2)CC1 | 18% | -21% | -10% | -77* | -24% | 27%
C/C(=N/n1cnnc1)c1cccnc1 | -3% | -5% | -11% | -3 | 16µM* | 9%
Cc1ccc(NC(=O)C2C3C=CC4(O3)C2C(=O)N(CCCN2CCCCC2)C4C(=O)NC2CCCCC2)cc1C (stereo not drawn) | 6% | -3% | -3% | -10 | i | 3%
O=S(=O)(Nc1c(S(=O)(=O)c2ccccc2)c2nc3ccccc3nc2n1C1CCCCC1)c1ccccc1 | 4% | 40µM* | ? | -36 | -29% | -3%
CC(=O)OCC1=C(C(=O)OC(C)(C)C)N2C(=O)[C@@H](NC(=O)Cc3ccccc3)[C@H]2SC1 | 0% | ? | -7% | . | i | -8%
CC(=O)c1ccc(NC(=O)C(C)n2nc(-c3ccccc3)ccc2=O)cc1 (stereo not drawn) | . | . | . | . | -16% | .
COc1cc(/C=C2\SC(=S)N(NS(=O)(=O)c3ccc(C)cc3)C2=O)ccc1O | 6% | ? | ? | -6 | -45% | -6%
